Results: PubChem BioAssay (Tox21)
Inconclusive results are not listed. Active and inactive are the calls of the source. Calls come from the whole dose curve; as a rule, active = well fitted curve in the direction sought with a large enough effect in the repeat runs; inconclusive = weak or mixed curves; inactive = no such curve, though single readings can be large; an effect the other way counts as inactive or inconclusive.

Columns and labels:
[1] = Human pregnane X receptor (PXR) small molecule agonists, qHTS cell viability counter screen (AID 1346977); note: nearly all actives have a fitted effect of over 50% in size; note: potency is the fitted concentration of half-maximal effect
Outline: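 Cytotoxicity counter screen run in the same wells as the PXR luciferase assay, using PXR-Luc HepG2 cells in charcoal-stripped serum medium. Viability: CellTiter-Fluor fluorescence after 24hr compound treatment.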

[2] = Caspase-3/7 induction in HepG2 cells by small molecules, qHTS assay (AID 1346978); note: nearly all actives have a fitted effect of over 15% in size
Outline: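 Wild-type HepG2 cells, 2,000/well, settled 5 hr at 37 C and 5% CO2, then compound-treated for 17 hr; caspase-3/7 activity read by luminescent Caspase-Glo 3/7 after 30 min at room temperature.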

[3] = Caspase-3/7 induction in CHO-K1 cells by small molecules, qHTS cell viability counter screen (AID 1346979); note: nearly all actives have a fitted effect of over 35% in size; note: potency is the fitted concentration of half-maximal effect
Outline: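 Cytotoxicity counter screen run in parallel with the caspase-3/7 assay: CHO-K1 cells, 16hr compound treatment at 37C, then CellTiter-Fluor for 1hr before fluorescence reading.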

[4] = Caspase-3/7 induction in CHO-K1 cells by small molecules, qHTS assay (AID 1346980); note: nearly all actives have a fitted effect of over 15% in size
Outline: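 Wild-type CHO-K1 cells exposed to compounds for 17hr at 37 C, 5% CO2. Caspase-3/7 activity then measured by Caspase-Glo 3/7 luminescence after 30min at room temperature.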

[5] = Caspase-3/7 induction in HepG2 cells by small molecules, qHTS cell viability counter screen (AID 1346981); note: nearly all actives have a fitted effect of over 30% in size; note: potency is the fitted concentration of half-maximal effect; for activity change, negative = cytotoxicity: series mostly up to about 92 µM
Outline: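 Wild-type HepG2 cells, 2,000/well, settled 5 hr at 37 C, 5% CO2 before compound addition. Viability read by CellTiter-Fluor fluorescence, reagent added after 16 hr compound exposure, then 1 hr at 37C, in the same wells as the caspase read.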

[6] = target: Nuclear receptor subfamily 1 group I member 2 (Homo sapiens) (UniProt O75469); assay: Human pregnane X receptor (PXR) small molecule agonists, qHTS assay (AID 1346982); note: nearly all actives have a fitted effect of over 35% in size; note: potency is the fitted concentration of half-maximal effect
Outline: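 PXR-Luc HepG2 reporter cells (CYP3A4-driven luciferase) in 5% charcoal-stripped FBS medium, plated 5 h before compound addition, then treated 24 h at 37C. Luciferase read by ONE-Glo luminescence after 30 min at room temperature.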

[7] = target: Cytochrome P450 2C19 (Homo sapiens) (UniProt P33261); assay: Cytochrome P450 Family 2 Subfamily C Member 19 (CYP2C19) small molecule antagonists: luciferase reporter qHTS assay (AID 1671197); note: nearly all actives have a fitted effect of over 65% in size; note: potency is the fitted concentration of half-maximal effect; for activity change, negative = inhibition: series mostly up to about 120 µM
Outline: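 Quantitative high-throughput screen of the Tox21 library using CYP2C19 with proluciferin substrate. Reaction: NADPH regeneration, 37C, 1 h, after 10 min compound preincubation at room temperature. Readout: luminescence.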

[8] = target: Cytochrome P450 2C9 (Homo sapiens) (UniProt P11712); assay: Cytochrome P450 Family 2 Subfamily C Member 9 (CYP2C9) small molecule antagonists: luciferase reporter qHTS assay (AID 1671198); note: nearly all actives have a fitted effect of over 50% in size; note: potency is the fitted concentration of half-maximal effect; for activity change, negative = inhibition: series mostly up to about 120 µM
Outline: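 P450-Glo proluciferin substrate with CYP2C9 enzyme; 10 min RT preincubation, then NADPH regeneration 1 h at 37C; luciferin detection reagent 20 min RT, luminescence in relative luminescence units.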

[9] = target: Cytochrome P450 1A2 (Homo sapiens) (UniProt P05177); assay: Cytochrome P450 Family 1 Subfamily A Member 2 (CYP1A2) small molecule antagonists: luciferase reporter qHTS assay (AID 1671199); note: nearly all actives have a fitted effect of over 50% in size; note: potency is the fitted concentration of half-maximal effect; for activity change, negative = inhibition: series mostly up to about 120 µM
Outline: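 P450-Glo CYP1A2 enzyme–proluciferin substrate mix with compound 10 min at room temperature, then NADPH regeneration 1 h at room temperature. Luciferin detection reagent added, luminescence read after 20 min; furafylline positive control.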

[10] = target: Voltage-gated inwardly rectifying potassium channel KCNH2 (Homo sapiens) (UniProt Q12809); assay: Human Ether-a-go-go-Related Gene (hERG) channel small molecule antagonists: fluorescence cell-based qHTS assay (AID 1671200);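 note: hERG-expressing U2OS cells given a thallium stimulus after FluxOR II dye loading; series mostly up to about 77 µM; nearly all actives have a fitted effect of over 50% in size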
Outline: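 Fluorescence at 540 nm emission (480 nm excitation) was recorded kinetically for 2 min at 1-second intervals once the thallium-containing stimulus reached cells previously loaded with FluxOR II dye.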

[11] = target: Cytochrome P450 3A4 (Homo sapiens) (UniProt P08684); assay: Cytochrome P450 Family 3 Subfamily A Member 4 (CYP3A4) small molecule antagonists: luciferase reporter qHTS assay (AID 1671201); note: nearly all actives have a fitted effect of over 50% in size; note: potency is the fitted concentration of half-maximal effect; for activity change, negative = inhibition: series mostly up to about 120 µM
Outline: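 qHTS, 1536-well. CYP3A4 + proluciferin substrate, cpd 10 min RT → NADPH regen 1 h RT → detection reagent 20 min → luminescence (RLU). Ketoconazole positive control.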

[12] = target: Cytochrome P450 2D6 (Homo sapiens) (UniProt P10635); assay: Cytochrome P450 Family 2 Subfamily D Member 6 (CYP2D6) small molecule antagonists: luciferase reporter qHTS assay (AID 1671196); note: nearly all actives have a fitted effect of over 50% in size; note: potency is the fitted concentration of half-maximal effect; for activity change, negative = inhibition: series mostly up to about 120 µM
Outline: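 Cell-free P450-Glo system: CYP2D6 with proluciferin substrate was pre-incubated with compound for 10 min, then reacted with NADPH regeneration for 1 h at room temperature. Luciferin product was detected after 20 min, and data were reported as relative luminescence units.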

[13] = target: Nuclear receptor subfamily 1 group I member 2 (Rattus norvegicus) (UniProt Q9R1A7); assay: Rat pregnane X receptor (rPXR) activation by small molecules, qHTS assay (AID 1346983); conditions: rPXR luciferase reporter cells, One-Glo luminescence, 24 h; max activation: stronger effect = higher value; note: nearly all actives have a fitted effect of over 20% in size
Outline: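 Cell-based rPXR activation assay: rPXR cells, 2,000 per well, rested 5hr at 37 C, then exposed to compounds in DMSO for 24 hr at 37 C. Luciferase activity read by One-Glo luminescence after 30 min at room temperature.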

[14] = target: Nuclear receptor subfamily 1 group I member 2 (Homo sapiens) (UniProt O75469); assay: CYP3A4 induction through human pregnane X receptor (PXR) by small molecules, qHTS assay (AID 1346984); note: nearly all actives have a fitted effect of over 40% in size
Outline: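 DPX-2 HepG2 cells carrying a PXR response element and CYP3A4-promoter luciferase construct, treated with compounds 24 hr at 37C. Then P450-Glo CYP3A4 Luciferin-IPA substrate (3uM final) for 3 hr at 37C, One-Glo added, luminescence read.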

[15] = target: Nuclear receptor subfamily 1 group I member 2 (Homo sapiens) (UniProt O75469); assay: Human pregnane X receptor (PXR) activation by small molecules, qHTS assay (AID 1346985); note: nearly all actives have a fitted effect of over 40% in size
Outline: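 DPX-2 cells (HepG2 co-transfected with a PXR response element and a CYP3A4-promoter luciferase construct) were seeded at 2,000 per well, rested 5 hr at 37C, then exposed to DMSO-dissolved compounds for 24 hr. Activation was read as luciferase luminescence.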
% is set by controls: 0 for no effect and ±100 for the full control effect.

Chain of Cytochrome P450 2C9 (Homo sapiens) (P11712 whole entry, looked up): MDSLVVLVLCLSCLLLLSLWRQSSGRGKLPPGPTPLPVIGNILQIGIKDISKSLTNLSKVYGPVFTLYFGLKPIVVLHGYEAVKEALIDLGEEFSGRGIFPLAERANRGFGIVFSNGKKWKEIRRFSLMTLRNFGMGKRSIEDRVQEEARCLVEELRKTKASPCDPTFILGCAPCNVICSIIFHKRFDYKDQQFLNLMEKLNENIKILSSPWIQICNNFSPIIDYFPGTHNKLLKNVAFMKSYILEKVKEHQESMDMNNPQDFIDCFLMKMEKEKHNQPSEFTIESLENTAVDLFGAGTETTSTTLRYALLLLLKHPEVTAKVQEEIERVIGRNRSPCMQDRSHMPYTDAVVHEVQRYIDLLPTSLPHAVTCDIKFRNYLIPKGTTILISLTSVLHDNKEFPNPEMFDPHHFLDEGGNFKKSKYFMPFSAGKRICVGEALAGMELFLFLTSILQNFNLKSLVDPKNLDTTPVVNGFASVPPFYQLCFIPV
Chain of Nuclear receptor subfamily 1 group I member 2 (Homo sapiens) (O75469 whole entry, looked up): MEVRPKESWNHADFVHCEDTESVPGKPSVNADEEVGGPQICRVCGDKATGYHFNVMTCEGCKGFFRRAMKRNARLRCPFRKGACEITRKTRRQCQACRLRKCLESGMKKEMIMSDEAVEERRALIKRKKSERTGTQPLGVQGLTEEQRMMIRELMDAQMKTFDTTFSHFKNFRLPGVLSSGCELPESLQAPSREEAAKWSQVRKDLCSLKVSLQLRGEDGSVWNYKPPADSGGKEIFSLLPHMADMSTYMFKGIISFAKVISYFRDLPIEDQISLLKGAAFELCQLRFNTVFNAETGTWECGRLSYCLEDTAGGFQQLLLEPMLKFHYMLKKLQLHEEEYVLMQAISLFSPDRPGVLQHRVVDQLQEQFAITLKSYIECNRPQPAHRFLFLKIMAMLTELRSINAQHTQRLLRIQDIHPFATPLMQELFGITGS
Chain of Cytochrome P450 1A2 (Homo sapiens) (P05177 whole entry, looked up): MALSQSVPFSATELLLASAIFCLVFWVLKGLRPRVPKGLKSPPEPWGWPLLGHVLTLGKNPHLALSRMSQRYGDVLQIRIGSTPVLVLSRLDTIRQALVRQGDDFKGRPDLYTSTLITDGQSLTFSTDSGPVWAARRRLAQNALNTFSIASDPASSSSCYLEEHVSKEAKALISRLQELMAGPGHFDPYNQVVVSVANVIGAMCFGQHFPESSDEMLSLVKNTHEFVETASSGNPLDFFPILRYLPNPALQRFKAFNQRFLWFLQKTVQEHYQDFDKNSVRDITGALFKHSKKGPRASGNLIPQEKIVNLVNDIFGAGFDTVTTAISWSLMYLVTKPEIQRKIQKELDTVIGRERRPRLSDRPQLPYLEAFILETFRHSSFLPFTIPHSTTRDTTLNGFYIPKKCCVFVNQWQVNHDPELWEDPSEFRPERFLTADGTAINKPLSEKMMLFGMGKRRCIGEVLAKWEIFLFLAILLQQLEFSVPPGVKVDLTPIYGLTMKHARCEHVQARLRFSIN
Chain of Cytochrome P450 2C19 (Homo sapiens) (P33261 whole entry, looked up): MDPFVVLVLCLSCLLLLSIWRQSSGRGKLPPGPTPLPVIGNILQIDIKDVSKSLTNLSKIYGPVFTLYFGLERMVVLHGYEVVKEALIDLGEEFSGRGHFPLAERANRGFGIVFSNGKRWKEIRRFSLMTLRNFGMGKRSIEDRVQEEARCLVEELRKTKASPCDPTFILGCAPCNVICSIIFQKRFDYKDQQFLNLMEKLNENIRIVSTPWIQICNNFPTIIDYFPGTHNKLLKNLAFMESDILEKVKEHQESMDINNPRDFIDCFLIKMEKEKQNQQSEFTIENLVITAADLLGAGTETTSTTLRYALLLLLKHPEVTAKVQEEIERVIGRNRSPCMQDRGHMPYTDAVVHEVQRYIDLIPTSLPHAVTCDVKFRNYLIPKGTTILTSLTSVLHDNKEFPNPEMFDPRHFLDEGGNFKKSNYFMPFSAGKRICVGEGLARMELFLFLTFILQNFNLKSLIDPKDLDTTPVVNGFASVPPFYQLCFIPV
Chain of Cytochrome P450 2D6 (Homo sapiens) (P10635 whole entry, looked up): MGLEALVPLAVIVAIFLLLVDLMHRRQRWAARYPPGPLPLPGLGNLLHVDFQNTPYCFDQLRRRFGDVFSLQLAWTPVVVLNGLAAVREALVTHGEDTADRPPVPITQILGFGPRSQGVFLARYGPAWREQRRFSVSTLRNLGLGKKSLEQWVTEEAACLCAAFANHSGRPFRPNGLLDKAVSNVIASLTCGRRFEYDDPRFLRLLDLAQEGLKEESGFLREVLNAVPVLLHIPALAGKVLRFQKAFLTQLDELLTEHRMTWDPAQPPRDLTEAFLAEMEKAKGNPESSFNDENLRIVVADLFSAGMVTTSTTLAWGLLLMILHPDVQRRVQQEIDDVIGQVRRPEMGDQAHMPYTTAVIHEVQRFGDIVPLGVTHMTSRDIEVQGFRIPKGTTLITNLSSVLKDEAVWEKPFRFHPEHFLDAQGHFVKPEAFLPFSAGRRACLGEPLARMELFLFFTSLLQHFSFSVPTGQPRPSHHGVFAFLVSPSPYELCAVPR
Chain of Cytochrome P450 3A4 (Homo sapiens) (P08684 whole entry, looked up): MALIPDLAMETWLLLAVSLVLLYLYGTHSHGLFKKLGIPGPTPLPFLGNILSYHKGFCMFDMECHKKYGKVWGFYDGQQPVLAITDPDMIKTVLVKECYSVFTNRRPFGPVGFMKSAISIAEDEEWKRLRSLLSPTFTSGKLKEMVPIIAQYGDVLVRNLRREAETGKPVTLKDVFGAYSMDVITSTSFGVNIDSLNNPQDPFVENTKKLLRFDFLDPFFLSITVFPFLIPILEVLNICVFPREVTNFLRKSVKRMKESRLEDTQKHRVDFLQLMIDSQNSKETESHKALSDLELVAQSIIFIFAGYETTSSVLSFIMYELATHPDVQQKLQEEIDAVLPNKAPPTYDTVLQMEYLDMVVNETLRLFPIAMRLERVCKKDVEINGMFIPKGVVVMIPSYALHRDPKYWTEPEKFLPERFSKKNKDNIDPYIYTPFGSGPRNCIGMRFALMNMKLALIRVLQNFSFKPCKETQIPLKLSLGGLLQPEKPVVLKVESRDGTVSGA
Chain of Voltage-gated inwardly rectifying potassium channel KCNH2 (Homo sapiens) (Q12809 whole entry, looked up): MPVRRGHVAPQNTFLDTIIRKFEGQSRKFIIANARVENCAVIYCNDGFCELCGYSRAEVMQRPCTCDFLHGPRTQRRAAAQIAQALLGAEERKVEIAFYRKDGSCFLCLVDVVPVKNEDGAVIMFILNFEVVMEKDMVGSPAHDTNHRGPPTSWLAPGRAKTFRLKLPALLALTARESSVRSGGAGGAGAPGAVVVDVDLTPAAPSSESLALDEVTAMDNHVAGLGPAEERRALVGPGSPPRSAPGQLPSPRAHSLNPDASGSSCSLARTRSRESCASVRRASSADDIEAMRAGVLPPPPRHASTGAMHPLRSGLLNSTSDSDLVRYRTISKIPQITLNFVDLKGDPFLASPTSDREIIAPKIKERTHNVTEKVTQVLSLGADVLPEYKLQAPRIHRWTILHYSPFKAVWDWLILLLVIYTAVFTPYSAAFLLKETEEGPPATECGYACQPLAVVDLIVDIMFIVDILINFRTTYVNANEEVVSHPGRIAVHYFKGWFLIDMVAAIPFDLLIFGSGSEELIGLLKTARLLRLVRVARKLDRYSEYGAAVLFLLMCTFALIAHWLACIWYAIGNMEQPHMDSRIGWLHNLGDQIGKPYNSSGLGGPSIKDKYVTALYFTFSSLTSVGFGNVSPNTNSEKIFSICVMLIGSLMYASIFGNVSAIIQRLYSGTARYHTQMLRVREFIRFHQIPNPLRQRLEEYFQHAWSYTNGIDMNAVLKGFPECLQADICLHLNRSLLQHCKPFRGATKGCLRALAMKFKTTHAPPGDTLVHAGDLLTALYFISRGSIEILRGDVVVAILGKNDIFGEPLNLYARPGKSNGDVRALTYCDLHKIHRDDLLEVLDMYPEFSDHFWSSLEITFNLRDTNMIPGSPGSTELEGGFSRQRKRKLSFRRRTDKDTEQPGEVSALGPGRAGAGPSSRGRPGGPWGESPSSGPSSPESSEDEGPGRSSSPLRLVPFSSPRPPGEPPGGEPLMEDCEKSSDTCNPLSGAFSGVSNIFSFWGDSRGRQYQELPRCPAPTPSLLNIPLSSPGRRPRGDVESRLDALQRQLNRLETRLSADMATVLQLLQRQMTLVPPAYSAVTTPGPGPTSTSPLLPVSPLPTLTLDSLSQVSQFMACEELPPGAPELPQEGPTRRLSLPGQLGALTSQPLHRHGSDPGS
Chain of Nuclear receptor subfamily 1 group I member 2 (Rattus norvegicus) (Q9R1A7 whole entry, looked up): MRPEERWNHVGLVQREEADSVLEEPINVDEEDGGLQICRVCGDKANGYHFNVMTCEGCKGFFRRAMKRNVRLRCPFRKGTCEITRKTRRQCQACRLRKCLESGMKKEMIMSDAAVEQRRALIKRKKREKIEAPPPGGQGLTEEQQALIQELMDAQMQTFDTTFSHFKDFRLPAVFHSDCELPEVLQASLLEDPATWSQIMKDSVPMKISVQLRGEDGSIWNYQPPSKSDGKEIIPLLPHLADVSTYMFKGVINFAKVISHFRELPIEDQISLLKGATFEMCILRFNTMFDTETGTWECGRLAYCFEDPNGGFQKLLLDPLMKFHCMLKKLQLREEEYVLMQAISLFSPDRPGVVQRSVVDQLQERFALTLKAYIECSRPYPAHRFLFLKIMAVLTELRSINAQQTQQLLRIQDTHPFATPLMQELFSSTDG

O=C1OC[C@H](Cc2cccc(O)c2)[C@H]1Cc1cccc(O)c1
active: Potency [7] 4.8 µM | Potency [8] 13.5 µM | Potency [9] 10.7 µM
inactive: Potency [1] | Potency [2] | Potency [3] | outcome [4] | Potency [5] | Potency [6] | Potency [10]

CCCCCCC(O)CCOC(C)=O (stereo not given)
active: Potency [7] 167 µM
inactive: Potency [1] | Potency [2] | Potency [3] | outcome [4] | Potency [5] | Potency [6] | Potency [10] | Potency [11]

CC(C)N(C)C
inactive: Potency [1] | Potency [2] | Potency [3] | outcome [4] | Potency [5] | Potency [12] | Potency [7] | Potency [8] | Potency [9] | Potency [10] | Potency [11]

CCN(CC)c1ccc(C(=C2C=CC(=[N+](CC)CC)C=C2)c2ccc(S(=O)(=O)O)cc2S(=O)(=O)[O-])cc1
active: Potency [1] 15.4 µM | Potency [3] 15.4 µM | Potency [5] 19.3 µM | Potency [7] 17.8 µM | Potency [8] 14.2 µM | Potency [9] 10 µM | Potency [11] 8.94 µM
inactive: Potency [2] | outcome [4] | Potency [6] | Potency [10]

CN1C(CSCC(F)(F)F)Nc2cc(Cl)c(S(N)(=O)=O)cc2S1(=O)=O (stereo not given)
active: Potency [6] 29.8 µM
inactive: Potency [1] | Potency [2] | Potency [3] | outcome [4] | Potency [5] | Potency [7] | Potency [9]

c1ccc2sc(SSc3nc4ccccc4s3)nc2c1
active: Potency [8] 9.52 µM
inactive: activity change, negative = cytotoxicity [1] 14.6% [at 19 µM] | caspase activation [2] 1.15% [at 19 µM] | activity change, negative = cytotoxicity [3] 8.61% [at 19 µM] | caspase-3/7 activation [4] -0.79% [at 19 µM] | activity change, negative = cytotoxicity [5] 0.175% [at 19 µM] | max activation [13] -4.43% | Potency [14] | Potency [15] | activity change, negative = inhibition [9] -16.1% [at 23.6 µM] | activity change, negative = inhibition [10] 5.4% [at 15.8 µM]

C=C(C)c1ccccc1
inactive: Potency [1] | Potency [2] | Potency [3] | outcome [4] | Potency [5] | Potency [6] | Potency [7] | Potency [8] | Potency [10]

O=C(Oc1ccccc1)c1ccc2ccccc2c1O
inactive: Potency [1] | Potency [2] | Potency [3] | outcome [4] | Potency [5] | Potency [11]
active: Potency [6] 61.1 µM | Potency [7] 79.6 µM | Potency [8] 12.6 µM | Potency [9] 5.64 µM

CCc1ccc(C)cc1
inactive: Potency [1] | Potency [2] | Potency [3] | outcome [4] | Potency [5] | Potency [12] | Potency [7] | Potency [8] | Potency [9] | Potency [10] | Potency [11]

CC(=O)OCC1=C(C(=O)O)N2C(=O)[C@@H](NC(=O)CSc3ccncc3)[C@H]2SC1
active: Potency [12] 11 µM | Potency [8] 13.8 µM
inactive: Potency [1] | Potency [2] | Potency [3] | outcome [4] | Potency [5] | max activation [13] -5.99% | Potency [9] | Potency [10]
